The panel holds about 83,000 compounds, 20% with a hit somewhere; the sample as a whole holds those more often.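 48-hour exposure, single concentration, 96-well plates; percent growth endpoint where 0 means no net growth. Active: below 10.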 Values without a mark were called inactive. Activity calls are given as the source filed them.
Experiments:
Assay in all cases: NCI-60 one-dose screen, 48 h (100 = growth as untreated, 0 = no growth, -100 = all killed)
Settings in all cases: 10 µM unless noted
[1] = test system: NCI-H23 lung
[2] = test system: NCI-H226 lung
[3] = test system: NCI-H322M lung
[4] = test system: HOP-62 NSCLC
[5] = test system: NCI-H460 lung
[6] = test system: HOP-92 NSCLC
[7] = test system: NCI-H522 lung
[8] = test system: A549/ATCC NSCLC
[9] = test system: 786-0 renal
[10] = test system: DU-145 prostate
[11] = test system: K-562 leukemia
[12] = test system: MALME-3M melanoma
[13] = test system: MDA-MB-231 breast
[14] = test system: RXF 393 renal
[15] = test system: SF-268 CNS
[16] = test system: SF-295 CNS
[17] = test system: SF-539 CNS
[18] = test system: UACC-257 melanoma
[19] = test system: COLO 205 colon
[20] = test system: M14 melanoma

SMILES	growth [1]	growth [2]	growth [3]	growth [4]	growth [5]	growth [6]	growth [7] [%]	growth [8]	growth [9]	growth [10]	growth [11]	growth [12]	growth [13]	growth [14]	growth [15] [%]	growth [16]	growth [17]	growth [18]	growth [19]	growth [20] [%]
C=C(C=O)C1CCC2(C(=O)O)CCC3(C)C(CCC4C5(C)CCC(O)C(C)(C)C5CCC43C)C12 (stereo unspecified)	-52.1% (active)	5.95% (active)	31.3%	14.8%	-12.8% (active)	67.1%	24.2	34.1%	-37.3% (active)	-38.4% (active)	13.6%	1.55% (active)	32.6%	-63.7% (active)	24.3	-6.97% (active)	-43.4% (active)	-46.4% (active)		
COc1cc(NC(=O)c2cccc(-c3cc(=O)c4c(O)c(OC)c(OC)cc4o3)c2)cc(OC)c1OC	34.9%	7.69% (active)	74.4%	11.7%	53.8%	56.1%	41.2	40.5%	66.3%	57.3%	54.5%	51%		75%	61.9	61.5%	51.7%	66.1%	67.7%	
CC(=O)NCC(=O)Nc1ccc(-c2nnc3ccccn23)nc1.CC(=O)NCC(=O)Nc1ccc(-c2nnc3ccccn23)nc1.[Pt+2]	99.4%	110%	112%	101%	99.6%	119%	83.6	85%	107%	109%		105%	104%	117%	109	117%	110%	78.7%	111%	
Cc1c(C(=O)O)nnn1-c1nccs1	94.5%	95.9%	99.8%	84.1%	98.5%	82.4%	77.9	79.2%	97.1%	104%		102%	91.6%	112%	102	101%	92%	80.8%	107%	
Cc1cc(Cc2cc(C)cc(C(C)(C)C)c2O)c(O)c(C(C)(C)C)c1	23.3%	58.3%	75.7%	68.3%	8.85% (active)	18.5%	29.9	27.3%	57%	43.5%	13%	67.1%	57.2%	40.9%	49.2	6.54% (active)	62.4%	59.8%		
COc1cc(C(=O)Nc2cc(O)c(CC=C(C)C)c(O)c2)cc2c1O[C@]1(C)CC[C@@H](O)C(C)(C)[C@H]1C2	38.7%	47.6%	66.4%	6.01% (active)	15.6%	-5.08% (active)	10	18.5%	-11.7% (active)	42%		58.6%	24.1%	-18.5% (active)	39.5	-52.1% (active)	-50.8% (active)	27.2%	-11.8% (active)	
COc1ccc2cc(-c3ccc(C(=O)NN)c(C)n3)ccc2c1	95.5%	103%	94.6%	101%	104%	96.2%	69.8	93.1%	95.1%	103%		92.5%	97.4%	113%	91.9	99%	103%	99.6%	104%	
N#Cc1c(N)nc2c(nnn2-c2cccc(Br)c2)c1N	89.5%	95.7%	97.6%	94.8%	97.1%	82.2%	86	92.6%	105%	109%		115%	89%	111%	97.1	107%	105%	106%	105%	
N#Cc1c(NC(=O)c2ccc(Br)cc2)sc2c1CCCC2	65%	44.2%	52.1%	46.4%	14.3%	81.5%	22.6	53.6%	46.1%	33.3%	15.9%	49.2%	44.9%	13.7%	61.7	21.7%	10.5%	66.1%		17.3
N=C(N)c1ccc(-c2ccc(-c3ccc(Cl)c(Cl)c3)o2)cc1	45.4%	90.5%	-23% (active)	42.3%	-68.8% (active)	58.9%	57.7	-6.23% (active)	-91.1% (active)	3.63% (active)	-30.2% (active)	53.6%	-61% (active)	60.2%	73.1	-80% (active)	-89.1% (active)	84.5%		11.8
CNC1(C#N)CCN(Cc2ccccc2)CC1	97.6%	104%	336%	87.2%	108%	85.1%	90.1	98.1%	73.1%	113%	104%	226%	112%	99.1%	100	95.2%	100%	101%		94

Source: PubChem BioAssay (NCI)
